The panel holds about 83,000 compounds, 20% with a hit somewhere; the sample as a whole holds those more often.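 Step 1: grow cells in 96-well plates. Step 2: add test compound at a single concentration. Step 3: incubate 48 h. Step 4: record percent growth.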
Experiments:
Assay in all cases: NCI-60 one-dose screen, 48 h (100 = growth as untreated, 0 = no growth, -100 = all killed)
Conditions in all cases: 10 µM; active means growth percent below 10; inactive means the rest
[1] = system: NCI-H23 lung
[2] = system: NCI-H226 lung
[3] = system: NCI-H322M lung
[4] = system: HOP-62 NSCLC
[5] = system: NCI-H460 lung
[6] = system: NCI-H522 lung
[7] = system: A549/ATCC NSCLC
[8] = system: 786-0 renal
[9] = system: COLO 205 colon
[10] = system: DU-145 prostate
[11] = system: K-562 leukemia
[12] = system: MALME-3M melanoma
[13] = system: MDA-MB-231 breast
[14] = system: RXF 393 renal
[15] = system: SF-268 CNS
[16] = system: SF-295 CNS
[17] = system: SF-539 CNS
[18] = system: UACC-257 melanoma
[19] = system: M14 melanoma

Measured: growth

NC(=O)NC(=O)c1ccc(Cl)cc1
inactive: [1] 103% | [2] 102% | [3] 94.3% | [4] 94.4% | [5] 108% | [6] 79.5% | [7] 108% | [8] 99.6% | [9] 105% | [10] 116% | [11] 101% | [12] 92% | [13] 48.2% | [14] 131% | [15] 113% | [16] 112% | [17] 104% | [18] 107% | [19] 96.1%

Cc1ccc(/C(C#N)=C/c2ccc3c(c2)OCO3)cc1
inactive: [1] 71.2% | [2] 85.9% | [3] 78.8% | [4] 78.2% | [5] 71.3% | [6] 51.4% | [7] 57.5% | [8] 104% | [9] 65.8% | [10] 98.1% | [11] 32.4% | [12] 84.3% | [13] 73.3% | [14] 75.3% | [15] 87.7% | [16] 110% | [17] 91.1% | [18] 87.1% | [19] 75.2%

O=c1cc(-c2ccccc2)nc2cc(-c3ccco3)[nH]n12
inactive: [1] 96.5% | [2] 102% | [3] 95.6% | [4] 88.3% | [5] 104% | [6] 71.8% | [7] 56.7% | [8] 111% | [9] 95.6% | [10] 115% | [11] 42.8% | [12] 84.2% | [13] 98.8% | [14] 100% | [15] 93.8% | [16] 110% | [17] 81.8% | [18] 43.8% | [19] 77.8%

CCCCC(O)c1ccccc1 (stereo not drawn)
inactive: [1] 96.5% | [2] 97.2% | [3] 101% | [4] 110% | [5] 105% | [6] 108% | [7] 100% | [8] 104% | [9] 105% | [10] 108% | [11] 94% | [12] 102% | [13] 116% | [14] 107% | [15] 98.6% | [16] 104% | [17] 106% | [18] 101% | [19] 109%

NC(C(=O)O)C(O)c1ccco1 (stereo not drawn)
inactive: [1] 108% | [2] 96.6% | [3] 107% | [4] 104% | [5] 108% | [6] 137% | [7] 102% | [8] 98.3% | [9] 102% | [10] 115% | [11] 105% | [12] 98.6% | [13] 117% | [14] 105% | [15] 116% | [16] 108% | [17] 110% | [18] 102% | [19] 105%

CC(=O)Nc1ccc(NC(C)=O)c2c1C(=O)c1ccccc1C2=O
inactive: [1] 89.5% | [2] 81.7% | [3] 89.1% | [4] 81.9% | [5] 102% | [6] 89.3% | [7] 96.2% | [8] 91% | [9] 87.6% | [10] 96% | [11] 91.4% | [12] 86.1% | [13] 59.7% | [14] 108% | [15] 95.9% | [16] 99.8% | [17] 92.3% | [18] 110% | [19] 101%

O=C(O)CCC(=O)OC(C1CO1)C(OC(=O)CCC(=O)O)C1CO1 (stereo not drawn)
inactive: [1] 102% | [2] 96.5% | [3] 112% | [4] 102% | [5] 103% | [6] 91% | [7] 97.4% | [8] 103% | [9] 99.9% | [10] 105% | [11] 103% | [12] 86.9% | [13] 130% | [14] 99.9% | [15] 105% | [16] 92.3% | [17] 95.2% | [18] 85% | [19] 98.9%
